Bioassay records as filed in PubChem BioAssay.
IL2 activator: qHTS of IL-2 Activators. hit rate 0.065% among 360,000. AID 652025, 2013. IL-2 activation reporter assay, cell-based qHTS; stimulated with anti-CD3/CD4/CD28 beads; in transgenic mouse T cells. activation, % (series mostly up to about 46 µM); in the data active = activation above about 50%; inconclusive = mostly about 30% to 49%
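EGFP and DsRed fluorescence is measured by plate cytometry in unstimulated transgenic mouse T cells exposed to compound for 60 minutes, then stimulated 18 hours at 37 degrees C with anti-CD3/anti-CD4 beads plus anti-CD28.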
N370S GC: qHTS Assay for Inhibitors and Activators of N370S glucocerebrosidase as a Potential Chaperone Treatment of Gaucher Disease; Lysosomal acid glucosylceramidase (Homo sapiens), P04062; N370S GC spleen homogenate, 4MU-glucoside fluorescence; Potency, µM (titrated, usually from 59.4 µM), usual class: inhibitors; hit rate 0.092% among 330,000
BRCA1 expr act: qHTS Assay to Identify Small Molecule Activators of BRCA1 Expression; hit rate 1.1% among 380,000; AID 624202, 2012; MCF7-BRCA1-FFLuc reporter, luminescence, 48 h; response scale: scaled: vehicle 0%, 10 µM genistein 100%; Potency, µM (doses to about 46.1 µM), hits mostly activators; also: nearly all actives have a fitted effect of over 80% in size
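48 h compound treatment of MCF7-BRCA1-FFLuc cells (phenol-red free MEM, 37 °C), then 15 min with luciferase substrate and luminescence imaging.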
Integrin act MD: qHTS for Activators of Integrin-Mediated Alleviation for Muscular Dystrophy | Potency, µM (doses to about 38.3 µM), hits mostly activators | alpha7betagal myoblasts, beta-gal FDG fluorescence, 48 h | hit rate 0.064% among 350,000 | AID 624291, 2012; also: nearly all actives have a fitted effect of over 60% in size
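alpha7betagal+/- myoblasts (passage 13, 250/well) treated 48 h at 37C with compounds at 1:260 dilution of DMSO stock. Lysed, then beta-galactosidase activity read as FDG fluorescence (ex 480/em 540) after 30 min, with pre-read for autofluorescence.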
Chronic BCR inh: qHTS Assay to Find Inhibitors of Chronic Active B-Cell Receptor Signaling; ABC-DLBCL IkBa-CBG/CBR reporter, luminescence ratio, 4 h; Potency, µM (doses to about 46.1 µM), hits mostly inhibitors; hit rate 0.05% among 340,000; active = well fitted inhibition curve with a large enough effect in the signal ratio, with a control signal flat, not every such curve was filed as active; inconclusive = small, poorly fitted or top-dose-only effect, or effect the other way, or a change in a side signal; the % refers to the signal ratio
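Concentration-response series (up to 46 uM) were applied to TMD8 dual-reporter cells for 4 h at 37C with doxycycline. Green/red ratio, after filter-overlap correction, defined %Activity; red signal alone was normalised to basal cells and zero luminescence.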
Nrf2 activator: qHTS of Nrf2 Activators. AREc32 ARE-luciferase reporter (MCF7-derived line), luminescence, 24 h. hit rate 0.31% among 410,000. Potency, µM (highest dose often 46.1 µM), usual class: activators; also: nearly all actives have a fitted effect of over 65% in size
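Reporter line AREc32 (ARE-Fluc), seeded overnight in OPTI-MEM with 5% FBS; compound pin-transferred, 24 hr at 37 deg C, 5% CO2; luminescent read-out.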
Numbers stand for hits; - = inactive; ? = inconclusive; . = not tested or not shown; [ ] = another dose, or the depositor's remark. This is a sample that favours compounds with a hit; in the whole collection about 1.4% have one here. Unless noted, calls follow the shape of the dose curve; as a rule, active = well fitted curve in the direction sought with a large enough effect; inconclusive = small, poorly fitted or top-dose-only effect, or another doubt; inactive = no such curve, though single readings can be large; an effect the other way counts as inactive or inconclusive.

SMILES	IL2 activator	N370S GC	BRCA1 expr act	Integrin act MD	Chronic BCR inh	Nrf2 activator
O=C(OCc1cc(=O)n2ccsc2n1)c1ccc(O)cc1O	-	.	11µM	-	?	-
Nc1nc2sc3c(c2c(=O)s1)CCCC3	-	-	11µM	-	?	-
CC(C)c1ccc(S(=O)(=O)Nc2cc3c(cc2NCc2ccccc2)n(C)c(=O)n3C)cc1	.	.	-	.	.	-
CCOc1ccc(C2=CC(c3cc(Br)ccc3F)n3ncnc3N2)cc1Cl (centres undefined)	.	.	.	.	?	-
O=[N+]([O-])c1ccccc1C=NNc1ccccc1	-	.	-	-	.	6.3µM
O=C(CSc1nc2ccccc2c(=O)n1NC(=O)c1ccccc1)c1ccc(Cl)cc1	-	-	14.1µM	-	-	-
O=C(/C=C/c1ccc(Br)cc1)NC(=O)c1ccccc1O	-	-	-	-	?	?
Cc1c(C)c(C)c(/C=C/c2ccnc3ccccc23)c(C)c1C	.	.	-	.	.	.
O=c1cc(-c2cccc(Br)c2)oc2cccc(O)c12	-	-	-	-	-	2µM
Cc1ccc(C)c2c1NC(C(=O)O)C1CC=CC21 (centres undefined)	.	.	-	.	.	.
Cc1cccc(C)c1NC(=O)C1CCCN(S(=O)(=O)c2c(C)noc2/C=C/N(C)C)C1 (centres undefined)	.	.	.	.	.	-
Cc1ccc(-c2cn3c(n2)sc2cc(C(=O)NC4CCCCCC4)ccc23)cc1	.	.	.	.	.	-
CN1CCS/C1=C/C=C1\SC(=S)N(CC(=O)O)C1=O	-	-	-	-	-	-
Cc1c(C(=O)NC2CCC(C)CC2)oc2ccccc12 (centres undefined)	-	-	5µM	-	-	-
Cc1ccc(-n2ncc(C(=O)NCCCN3CCCCC3)c2C2CCN(C(=O)OC(C)(C)C)CC2)c(C)c1	.	.	.	.	.	-
O=C(N/N=C/c1ccc(-n2ccnc2)cc1)c1cccs1	-	-	11.2µM	-	?	-
Cc1ccc(NC(=O)/C(C#N)=C/c2cccs2)c(C)c1	-	-	3.98µM	-	?	-
CCCCCC(=O)Nc1ccc(N2CCN(CC)CC2)c(Cl)c1	-	?	-	-	-	-
COC(=O)c1cccc(-n2c(C)cc(/C=C3\SC(=O)NC3=O)c2C)c1	-	.	10µM	-	.	-
Oc1ccccc1C1C=C(c2ccc3c(c2)OCO3)NC(c2cccc(F)c2)N1 (centres undefined)	.	.	-	.	.	.
CCOC(=O)CN(C(=O)c1snc(C(N)=O)c1N)C(C(=O)NC1CCCCC1)c1ccc(F)cc1 (centres undefined)	-	-	-	-	?	-
O=C(Nc1cccs1)Nc1ccccc1Cl	-	-	-	-	?	-
CCOC(=O)c1sc(=N)n(-c2ccc(OC)cc2)c1C	-	-	?	2µM	-	-
S=C(c1ccc(-c2ccc(Cl)cc2Cl)o1)N1CCCC1	-	-	-	-	-	-
COc1ccc(-c2ccc3nnc(SCC(N)=O)n3n2)cc1	-	-	-	-	-	-
SMILES	IL2 activator	N370S GC	BRCA1 expr act	Integrin act MD	Chronic BCR inh	Nrf2 activator
COC(=O)c1ccc(C(NC(=O)OCc2ccccc2)/C(=C/[C@@H](C)C(=O)NCc2cc(C)on2)c2cccnc2)cc1 (some centres undefined)	.	-	.	.	.	.
CCC(C)(C)NC(=O)CCCSc1nc2ccccc2s1	-	-	3.5µM	-	-	-
CCCCc1ccc(-c2nc(N)n[nH]2)cc1	-	?	7.9µM	-	-	-
CCc1nnc(NC(=O)c2ccc(S(=O)(=O)NCC(C)C)cc2)s1	-	-	-	13µM	-	-
O=[N+]([O-])c1ccccc1N/N=C\c1ccccc1F	-	-	?	-	-	?
O=C(NCCc1ccccc1)C(=O)NCC1CCCO1 (centres undefined)	-	-	12.6µM	-	?	-
CCOc1cc(/C=C2/NC(=O)N(CC(=O)OC)C2=O)ccc1OC	-	-	-	-	?	-
CSCCC(=O)Nc1ccc(C(C)=O)cc1	-	-	12.6µM	-	-	-
COc1ccc(CCNC(=O)c2cc3c(cc2Cl)N2CCCCCC2=NS3(=O)=O)cc1	-	-	-	-	?	-
COc1cccc(/C=C/c2ccccn2)c1O	-	-	-	-	?	8.91µM
Cc1cccc(/C=C(\C#N)C(=O)Nc2ccccn2)c1	-	-	-	-	?	-
Cc1cc(C)cc(N(CC(=O)Nc2cccc(C)c2C)S(=O)(=O)c2c(C)[nH]c(=O)[nH]c2=O)c1	-	2.5µM	-	-	-	-
CC(=O)c1ccc(NCCC(=O)c2ccccc2)cc1	-	-	11.2µM	-	-	-
CC(=O)Nc1cccc(NC(=O)c2ccc3[nH]c(C)c(C)c3c2)c1	-	-	10µM	-	?	-
NCCCN(Cc1ccc(Cl)c(Cl)c1)c1ccccn1	.	.	-	.	.	.
CCN1CCN(CC(=O)Nc2nc3ccc(C)cc3s2)CC1	-	-	-	-	-	-
NS(=O)(=O)c1ccc(NC(=O)c2cc(-c3ccccc3O)n[nH]2)cc1	-	-	-	10µM	-	-
COc1cncc(C#Cc2ccccn2)c1	-	.	4.5µM	.	.	-
Cc1ccc(-n2ncc(Cl)c2C(=O)NCc2ccccc2)cc1	-	-	11µM	-	?	-
Cc1ccc(CSCC(=O)NCc2ccco2)cc1	-	-	-	-	-	-
Cc1sc(NC(=O)/C=C/C(=O)O)c(C(N)=O)c1-c1ccc(C(C)(C)C)cc1	-	-	-	-	?	13µM
Cn1c(NCc2ccccc2O)nc2ccccc21	-	-	?	-	-	-
Cc1ccc(CNc2nc3ccccc3n2C)o1	-	-	4µM	-	-	-
Nc1c(C(=O)N/N=C/c2cccnc2)oc2nc(-c3ccco3)cc(-c3ccco3)c12	-	-	-	-	?	-
Cc1ccc2nc(=O)c(NNc3ccccc3)cnc2c1	-	-	-	-	?	-
Cc1ccc(OCc2ccc([N+](=O)[O-])cc2)c([N+](=O)[O-])n1	-	-	5µM	-	-	-
Cc1nc(CC(=O)Nc2nc(-c3ccccc3)cs2)cs1	-	-	11µM	-	-	-
CCOc1ccc(S(=O)(=O)N(CC(=O)Nc2cccnc2)c2ccc(F)cc2)cc1	-	-	-	-	-	-
Cc1ccc(COC(=O)c2ccc3ccccc3n2)cc1	-	-	-	-	?	-
Cc1cccc2c1OCC/C2=N\NC(=O)COc1ccccc1	-	-	11µM	-	?	-
